# PubChem BioAssay (EPA / NIEHS)
# The source made the active and inactive calls. The calls were made as follows: active = hit-call score of the fitted dose curve at least 0.9, where 1 is the maximum; inactive = score below 0.9.
# Experiment: ATG_M_61_CIS: Attagene CIS-FACTORIAL HepG2 Assay for M61 Transcription Factor (Internal Marker) (AID 2282937)
# Details: HepG2 Attagene CIS-FACTORIAL M61 internal marker reporter; actives raise or lower the signal
# Procedure, shortened: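 HepG2 cells transiently transfected with cis-element-driven multiple reporter transcription units, dosed for 24 h. Reporter mRNA measured by RT-PCR, 6-FAM primer-extension labelling, HpaI digestion and capillary electrophoresis; bidirectional fit versus DMSO baseline.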
row,SMILES,outcome
1,Nc1ccc(N=Nc2ccccc2)cc1,inactive
2,N#CC(Br)(Br)C(N)=O,inactive
3,OCCOCCO,inactive
4,CC(C)(OOC(C)(C)c1ccccc1)c1ccccc1,inactive
5,CCC(C)c1ccc(O)cc1 (stereo not drawn),inactive
6,Cc1cc(N=Nc2ccccc2C)ccc1N,inactive
7,CCC12COCN1COC2,inactive
8,CCCCCCCCn1sccc1=O,inactive
9,CCCCOC(=O)c1ccccc1C(=O)OCc1ccccc1,inactive
10,COC(=O)Nc1nc2ccccc2[nH]1,inactive
11,CC(C)(C)OOC(C)(C)CCC(C)(C)OOC(C)(C)C,inactive
12,O=C1CCCO1,inactive
13,CCC[CH2][Sn]([Cl])([CH2]CCC)[CH2]CCC,inactive
14,[O-][Cl+]O,inactive
15,ClCCOCCCl,inactive
16,CC(C)(C)OOC(=O)c1ccccc1,inactive
17,c1ccc(NNc2ccccc2)cc1,inactive
18,Cc1ccc(N=C=O)cc1N=C=O,inactive
19,c1ccc2c(c1)-c1cccc3cccc-2c13,inactive
20,Cc1cccc(N)c1N,inactive
21,Clc1ccc(C(c2ccc(Cl)cc2)C(Cl)(Cl)Cl)cc1,inactive
22,CN(C)c1ccc(C(=O)c2ccc(N(C)C)cc2)cc1,inactive
23,COC(=O)c1ccccc1N,inactive
24,O=C(N[C@H](c1ccccc1)[C@@H]1CN2CCC1CC2)c1c(Cl)ccc(C(F)(F)F)c1Cl,inactive
25,CN(C)c1ccccc1,inactive
26,O=[N+]([O-])c1ccc(Oc2ccc(Cl)cc2Cl)cc1,inactive
27,CCCCCCCCOC(=O)c1ccc(C(=O)OCCCCCCCC)c(C(=O)OCCCCCCCC)c1,inactive
28,COP(=S)(OC)SCN1C(=O)c2ccccc2C1=O,inactive
